ST2 inh: inhibitors of human ST2 (IL1RL1) binding to IL-33; Q01638; AlphaLISA ST2-Fc/biotin-IL-33 interaction, 1 h; inhibition, % for hits at 17 µM; actives 2.3% (n = 78,000); AID 1259354; in the data active means inhibition above about 30%
Target sequence (Q01638 whole entry, looked up): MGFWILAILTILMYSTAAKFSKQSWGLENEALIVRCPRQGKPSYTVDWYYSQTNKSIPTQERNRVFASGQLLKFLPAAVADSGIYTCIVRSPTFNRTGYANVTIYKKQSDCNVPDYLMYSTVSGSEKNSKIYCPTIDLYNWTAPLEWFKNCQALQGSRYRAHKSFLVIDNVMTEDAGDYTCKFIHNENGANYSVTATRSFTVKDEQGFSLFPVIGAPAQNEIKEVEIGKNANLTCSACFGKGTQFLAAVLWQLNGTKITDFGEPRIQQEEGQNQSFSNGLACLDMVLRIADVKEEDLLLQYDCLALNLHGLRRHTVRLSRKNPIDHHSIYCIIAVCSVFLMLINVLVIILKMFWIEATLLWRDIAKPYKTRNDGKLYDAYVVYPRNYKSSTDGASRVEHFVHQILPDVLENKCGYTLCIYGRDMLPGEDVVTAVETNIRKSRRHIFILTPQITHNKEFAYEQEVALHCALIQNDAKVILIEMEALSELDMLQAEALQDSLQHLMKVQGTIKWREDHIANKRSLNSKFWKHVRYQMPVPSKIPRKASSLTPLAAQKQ
Numbers without * were called inactive; i = inactive; ! = a repeat was not active. This is one part of a sample in which hits are shown more often than they occur.

SMILES | ST2 inh
CCCCOC(=O)Nc1ccc(OC)cc1[N+](=O)[O-] | 47%*
NC(=O)Cc1c[nH]c2cccc(O)c12 | 101%*
Cc1ccccc1-c1nnc(NC(=O)NCc2nnc3n2CCCC3)s1 | i
CCCN(Cc1cccc([N+](=O)[O-])c1)CC1CC1 | 96%*
O=C(Nc1nnc(-c2ccccc2)s1)c1ccccc1Cl | i
CC(C)N1CCC(N2CCCC(N(C)Cc3ccccc3)C2)CC1 (centres undefined) | i
COc1cc(NC(=O)C23CC4CC(CC(C4)C2)C3)c(OC)cc1Cl | i
COc1ccc(CNC(=O)C[C@@H]2O[C@H](CNC(=O)Nc3ccc(C)cc3)[C@@H](O)[C@H]2O)cc1 | i
CCOc1ccccc1NS(=O)(=O)c1cc([N+](=O)[O-])ccc1C | i
CC(C)C1CN(C(=O)c2cn(CCCN)nn2)CCC(=O)N1CC1CC1 (centres undefined) | i
O=C(NCc1cnn2ccccc12)c1cccc(Cn2cccn2)c1 | i
COc1cc(-n2c(=O)c3ccccc3n(CC(=O)NCc3ccco3)c2=O)cc(OC)c1OC | i
Cn1cncc1-c1nnc([C@H]2CCN(C(=O)C3CC3)C2)o1 | i
CCOC(=O)c1ccc(-c2ccc(/C=C/c3[nH]c(=O)[nH]c(=O)c3[N+](=O)[O-])o2)cc1 | i
Cc1ccc2oc(C(=O)N(C)Cc3cccc(-n4cccn4)c3)c(C)c2c1 | i
CC(=O)Nc1ccc(S(=O)(=O)N(CC2C(C)C=C(C)CC2C)C2CCCCC2)cc1 (centres undefined) | 32%*
Cc1cc(Oc2cc(C#N)c(C#N)cc2[N+](=O)[O-])cc(C)c1Cl | 39%*
O=C(NCc1ccco1)c1cc2c(=O)oc3ccccc3c2s1 | i
Brc1ccc(C2=CSC3=NCCN23)cc1 | i
COc1ccc(/C=C2\C(=O)Nc3ccc(Br)cc32)c(OC)c1OC | i
Clc1ccc(-c2ncnn2-c2ccccc2Cl)cc1 | i
COc1ccc(-n2cnc3cc(NC(=O)c4cc(OC)c(OC)c(OC)c4)ccc32)cc1 | i
COc1ccccc1NC(=O)CSCc1ccccc1Cl | i
COc1ccc(Nc2cc(C)nc(Nc3ccc(NC(=O)CCC4CCCCC4)cc3)n2)cc1 | 40%*
O=C(NCc1ccccn1)c1ccc2c(c1)ncn2C1CCCC1 | i
SMILES | ST2 inh
COc1ccc(OCCN(C)Cc2ccccc2)cc1 | i
CC(=O)Nc1ccc(CN2C[C@H](O)C[C@H]2c2nc(-c3ccc(C(F)(F)F)cc3)no2)cc1 | i
COc1ccc(S(=O)(=O)N=C2C=C(Nc3ccccc3OC)C(=O)c3ccccc32)cc1 | 94%*
O=C1NC(c2ccccc2[N+](=O)[O-])Nc2sc3c(c21)CCCC3 (centres undefined) | i
Oc1c(Br)cc(C=Nc2ccc(N3CCOCC3)cc2)c(O)c1Br | 52%*
CCCOc1ccc(/C=c2\sc3nc(=O)c(Cc4ccccc4)nn3c2=O)cc1 | i
COc1cc(-c2ccc(NC(=O)c3ccco3)c(OC)c2)ccc1NC(=O)c1ccco1 | 31%*
O=[N+]([O-])C1=Cc2cc(Br)cc(Br)c2OC1c1ccc2c(c1)OCO2 (centres undefined) | 60%*
CC(C)(C)c1[nH]nc2c1C(c1ccccc1Cl)C(C#N)=C(N)O2 (centres undefined) | i
CCn1cnc2cc(NCc3ccc(N(C)C)cc3)ccc21 | 52%*!
O=C(NC1CC1)c1ccc2c(=O)n(CCc3ccccc3)c(=O)[nH]c2c1 | i
CCOc1ccc(NC(=O)Cc2ccc(F)cc2)cc1 | i
CC(=O)N1CCC[C@H]1C(=O)N1CCC(Cc2ccccc2Cl)(C(=O)O)CC1 | i
O=C1NC(=O)c2cc(Nc3ccccc3)c(Nc3ccccc3)cc21 | i
Cc1[nH]c2c(C(=O)N3CCC4(CC3)C(=O)NCCN4C)cccc2c1C | i
O=c1[nH]c(=O)c2nc3c(ccc4nsnc43)nc2[nH]1 | i
Cc1cccc(-n2cc(CN3CCN(C)C(C(=O)O)C3)cn2)c1 (centres undefined) | i
CCOc1c(O)ccc(/C=C2\C(=O)Nc3ccc(Br)cc32)c1[N+](=O)[O-] | i
CCn1c(C(=O)O)c(CC(=O)N2CCN(c3ccccc3)CC2)c2ccccc21 | i
Cc1ccc2oc(-c3cccc(NC(=O)c4ccccc4I)c3)nc2c1 | i
Cc1cccn2c(=O)c(C=Nc3ccccc3)c(NCc3ccccc3)nc12 | 39%*
CCc1cc(-c2n[nH]c(C)c2Oc2ccccc2)c(O)cc1O | i
COc1ccc2[nH]c3c(c2c1)CCn1c-3nc2sc3c(c2c1=N)CCCC3 | 34%*
O=C(CCN1C(=O)c2ccccc2C1=O)N1CCCCCC1 | i
CCc1nccc(-c2nccn2CCn2ccnc2)n1 | i
COc1cc(-c2ncnn2-c2ccc(Cl)cc2)cc(OC)c1OC | i
Cc1ccc2c(c1)c1nc3ccccc3nc1n2CCN1CCOCC1 | i
C=C(C)C(=O)O[C@H]1CC2=C[C@@H](C/C(C)=C/[C@H]3OC(=O)C(=C)[C@H]13)OC2=O | i
COc1ncc(-c2cc(NCCN(C)C)nc3[nH]ccc23)c(OC)n1 | i
O=C1c2ccccc2C(=O)C1[N+](=O)[O-] (tested in a mixture with another compound) | i

Screening results as filed in PubChem BioAssay.
